Consider 32 compounds from PubChem BioAssay.

Several values for one entry are separate records, joined by “and”; a condition that tells them apart may be missing. Identical values can stand only once.

One assay can be described thus: small molecules captured by biotinylated probe aFGF2 – biochemical, small-molecule microarray, fluorescence 635/667, stem cell growth factor project, primary screen (AID 1067).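 Further: measures binding of biotinylated aFGF2 protein to printed compounds on slides; z-score merges feature fluorescence and signal-to-noise across triplicate slides.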 The conditions noted are these: higher = more signal; small-molecule microarray, probe aFGF2, fluorescence unless noted.
Consider `COC(=O)[C@@]1(Cc2ccccc2)[C@H]2c3cc(C(=O)N(C)C)[nH]c3C[C@H]2CN1C(=O)c1ccccc1`, for which the composite z-score is -0.0063.

For `CCCc1cc2c(n1Cc1cccc(Cl)c1)C(C)C1CN(C(=O)c3ccccc3)C(C)(C(=O)OC)C21` (stereo not drawn), the composite z-score worked out at 0.169.

For the compound `COC(=O)[C@H]1[C@H](c2ccccc2)C(=O)[C@]2(O)c3ccccc3O[C@@]12c1ccccc1`, the composite z-score was -0.0894.

Regarding `C[C@H]1O[C@H]2C3=C(C(=O)[C@@H]4O[C@@H]4[C@@H]3O)[C@@H]1[C@@H]1[C@@H](C)OC=C3[C@@H](O)[C@H]4O[C@H]4C(=O)[C@]312`, the composite z-score is -0.102.

In the case of `CCc1cc2c(nc1CC)CCN(CCC(C)=NOC)C2`, the composite z-score was -0.0097.

`O=P(c1ccccc1)(c1ccccc1)N1CC2(CC2)CC(O)(c2ccccc2)C1` (stereo not drawn) showed a composite z-score of 0.0316.

Take `OCc1ccc(C2=CC(C3CC3)N(Cc3sc4ccccc4c3Cl)CC2)cc1` (stereo not drawn): the composite z-score was -0.107.

Compound `C=C(CC1(C(C)NP(=O)(c2ccccc2)c2ccccc2)CC1)c1ccccc1` (stereo not drawn) returned a composite z-score of 0.208.

In turn, `C=C(CC1(CNP(=O)(c2ccccc2)c2ccccc2)CC1)c1ccccc1` registered a composite z-score of 0.179.

On to `CCOC(=O)[C@H]1CC=C2C(=O)Oc3ccccc3[C@@H]21`, for which the composite z-score was -0.083.

For `CCOC(=O)[C@H]1CC=C2C(=O)Oc3ccc(Br)cc3[C@@H]21`, the composite z-score was -0.161.

As for `C[C@@H]1OC=C2[C@@H](O)[C@H]3O[C@H]3C(=O)[C@]23[C@H]1[C@H]1C2=C([C@@H](O)[C@H]4O[C@H]4C2=O)[C@@H]3O[C@@H]1C`, the composite z-score was -0.169.

`COC(=O)[C@@]1(Cc2ccccc2)[C@H]2c3cc(C(=O)N(C)C)n(C)c3C[C@H]2CN1C(=O)c1ccccc1` returned a composite z-score of 0.175.

Regarding `c1ccc(-c2cc3c(nc2-c2ccccc2)CCNC3)cc1`, the composite z-score was -0.0494.

Regarding `COC(=O)NCC=Cc1nc(CCC=CC(=O)O[C@H]2CC3CC(=O)O[C@@H](C=CCC(C)C)C[C@@H]4CC[C@H](C)[C@@H](C[C@@H](OC)C[C@H](C2)O3)O4)co1`, the composite z-score is -0.114.

Regarding `CCCc1cc2c(n1CCO)C(C)C1CN(C(=O)c3ccccc3)C(C)(C(=O)OC)C21` (stereo not drawn), the composite z-score stood at 0.374.

The next assay is described as follows: small molecules captured by biotinylated probe aFGF10 – biochemical, small-molecule microarray, fluorescence 635/667, stem cell growth factor project, primary screen (AID 1071).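 Further: score merges 667 nm spot intensity and signal to noise from triplicate slides.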 The following applies: higher = more signal; small-molecule microarray, probe aFGF10, fluorescence unless noted.
Regarding `CCCC=C(CCC)[C@@H](NP(=O)(c1ccccc1)c1ccccc1)c1ccccc1`, the composite z-score was 0.33.

Take `COC(=O)[C@H]1C(=O)c2ccccc2O[C@@](C(=O)OC)(c2ccccc2)[C@@H]1c1ccccc1`: the composite z-score was determined as 0.179.

`C[C@@H]1Cc2c(cnc3c2CN(C)CC3)CO1`: the composite z-score amounted to 0.0502.

`COc1cc2c(cc1O)C(C)N(C)CC2` (stereo not drawn): the composite z-score was -0.021.

`CN1CCc2nc(CO)c(CO)cc2C1` came in with a composite z-score of 0.401.

On to `COC(=O)C1(C)C=C2C(=C(C)C(=O)C2C)CN1` (stereo not drawn), for which the composite z-score was -0.195.

On to `CC1N(P(=O)(c2ccccc2)c2ccccc2)CC(O)(c2ccccc2)CC12CC2` (stereo not drawn), for which the composite z-score is 0.309 and 0.352.

For the compound `OCc1ccc(C2=CC(c3cccs3)N(Cc3cccc(OC(F)(F)F)c3)CC2)cc1` (stereo not drawn), the composite z-score is -0.242.

In the case of `CN1CCC(c2ccc(CO)cc2)=CC1C1CC1` (stereo not drawn), the composite z-score was -0.301.

On to `COC(=O)[C@H]1[C@@H](O)[C@@]2(O)c3c(OC)cc(OC)cc3O[C@@]2(c2ccc(OC)cc2)[C@@H]1c1ccccc1`, for which the composite z-score was 0.52.

For `CN1CCC(c2ccc(CO)cc2)=CC1c1cccs1` (stereo not drawn), the composite z-score is -0.53.

Take `COC(=O)[C@@]1(Cc2ccc(F)cc2)[C@H]2c3cc(C(=O)N(C)C)[nH]c3C[C@H]2CN1C(=O)c1ccccc1`: the composite z-score is 0.203 [setting not given].

Compound `CCCc1cc2c(n1Cc1ccc(C)cc1)C(C)C1CN(C(=O)c3ccccc3)C(C)(C(=O)OC)C21` (stereo not drawn) displayed a composite z-score of 1.14.

`COc1cc2c(cc1O)C=[N+](C)CC2`: the composite z-score is -0.17.

For `CCCc1cc2c(n1Cc1ccco1)C(C)C1CN(C(=O)c3ccccc3)C(C)(C(=O)OC)C21` (stereo not drawn), the composite z-score came to 0.657.

Turning to `CCCC[C@@H]1C[C@H]1[C@@H](NP(=O)(c1ccccc1)c1ccccc1)c1ccc(Cl)cc1`, the composite z-score was -0.0013.

As to `COC(=O)[C@@]1(Cc2ccccc2)[C@H]2c3cc(C(=O)N(C)C)[nH]c3C[C@H]2CN1C(=O)c1ccccc1`, the composite z-score was -0.12.

As to `CCCc1cc2c(n1Cc1cccc(Cl)c1)C(C)C1CN(C(=O)c3ccccc3)C(C)(C(=O)OC)C21` (stereo not drawn), the composite z-score amounted to 0.241.

On to `COC(=O)[C@H]1[C@H](c2ccccc2)C(=O)[C@]2(O)c3ccccc3O[C@@]12c1ccccc1`, for which the composite z-score was 0.273.

Regarding `C[C@H]1O[C@H]2C3=C(C(=O)[C@@H]4O[C@@H]4[C@@H]3O)[C@@H]1[C@@H]1[C@@H](C)OC=C3[C@@H](O)[C@H]4O[C@H]4C(=O)[C@]312`, the composite z-score is -0.494.

As to `CCc1cc2c(nc1CC)CCN(CCC(C)=NOC)C2`, the composite z-score was 0.324.

Take `O=P(c1ccccc1)(c1ccccc1)N1CC2(CC2)CC(O)(c2ccccc2)C1` (stereo not drawn): the composite z-score stood at 0.862.

As for `OCc1ccc(C2=CC(C3CC3)N(Cc3sc4ccccc4c3Cl)CC2)cc1` (stereo not drawn), the composite z-score is 0.261.

With `C=C(CC1(C(C)NP(=O)(c2ccccc2)c2ccccc2)CC1)c1ccccc1` (stereo not drawn), the composite z-score amounted to 0.851.

The compound `C=C(CC1(CNP(=O)(c2ccccc2)c2ccccc2)CC1)c1ccccc1` displayed a composite z-score of 0.33.

As to `CCOC(=O)[C@H]1CC=C2C(=O)Oc3ccccc3[C@@H]21`, the composite z-score is -0.491.

Turning to `CCOC(=O)[C@H]1CC=C2C(=O)Oc3ccc(Br)cc3[C@@H]21`, the composite z-score was -0.332.

Turning to `C[C@@H]1OC=C2[C@@H](O)[C@H]3O[C@H]3C(=O)[C@]23[C@H]1[C@H]1C2=C([C@@H](O)[C@H]4O[C@H]4C2=O)[C@@H]3O[C@@H]1C`, the composite z-score is -0.0391.

Compound `COC(=O)[C@@]1(Cc2ccccc2)[C@H]2c3cc(C(=O)N(C)C)n(C)c3C[C@H]2CN1C(=O)c1ccccc1` displayed a composite z-score of 0.536.

Turning to `c1ccc(-c2cc3c(nc2-c2ccccc2)CCNC3)cc1`, the composite z-score is -0.296.

With `COC(=O)NCC=Cc1nc(CCC=CC(=O)O[C@H]2CC3CC(=O)O[C@@H](C=CCC(C)C)C[C@@H]4CC[C@H](C)[C@@H](C[C@@H](OC)C[C@H](C2)O3)O4)co1`, the composite z-score is -0.328.

`CCCc1cc2c(n1CCO)C(C)C1CN(C(=O)c3ccccc3)C(C)(C(=O)OC)C21` (stereo not drawn): the composite z-score was 0.0514.
